Test results published in PubChem BioAssay (NCATS).
Activity calls are given as the source filed them. A call without a number means that no potency is given here. Calls follow the shape of the dose curve; as a rule, active = well fitted curve in the direction sought with a large enough effect; inconclusive = small, poorly fitted or top-dose-only effect, or another doubt; inactive = no such curve, though single readings can be large or run the other way.

What follows are compounds tested against Hexokinase-4 (Homo sapiens) + Glucokinase regulatory protein (Homo sapiens) (UniProt P35557+Q14397) (assay: qHTS assay for inhibitors of recombinant human GCK-GKRP interaction: Diaphorase-coupled assay (AID 743205)). Conditions: G6PDH/diaphorase resorufin fluorescence; series mostly up to 57.5 µM.
Summary of the method: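 Resorufin fluorescence (525/590 nm), read each minute over 30 min, reports GCK activity coupled via G6PDH and diaphorase. Reaction: 10 nM GST-GCK, 10 nM FLAG-GKRP, 5 mM glucose, 0.4 mM ATP, 0.15 mM NADP+, 0.1 mM resazurin.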

Sequence of Hexokinase-4 (Homo sapiens) + Glucokinase regulatory protein (Homo sapiens) (P35557 whole entry, looked up): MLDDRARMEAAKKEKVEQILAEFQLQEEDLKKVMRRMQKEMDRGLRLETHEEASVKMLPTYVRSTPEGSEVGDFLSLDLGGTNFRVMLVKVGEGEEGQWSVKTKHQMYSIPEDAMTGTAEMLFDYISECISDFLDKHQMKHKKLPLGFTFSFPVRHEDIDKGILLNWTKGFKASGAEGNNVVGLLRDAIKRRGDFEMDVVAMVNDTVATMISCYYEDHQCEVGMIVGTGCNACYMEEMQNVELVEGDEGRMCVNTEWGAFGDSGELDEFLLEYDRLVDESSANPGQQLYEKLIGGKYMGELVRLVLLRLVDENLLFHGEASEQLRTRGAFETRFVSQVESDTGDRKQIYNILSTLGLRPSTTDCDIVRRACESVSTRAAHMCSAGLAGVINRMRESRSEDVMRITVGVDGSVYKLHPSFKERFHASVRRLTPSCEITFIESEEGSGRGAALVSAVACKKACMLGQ
Sequence of Hexokinase-4 (Homo sapiens) + Glucokinase regulatory protein (Homo sapiens) (Q14397 whole entry, looked up): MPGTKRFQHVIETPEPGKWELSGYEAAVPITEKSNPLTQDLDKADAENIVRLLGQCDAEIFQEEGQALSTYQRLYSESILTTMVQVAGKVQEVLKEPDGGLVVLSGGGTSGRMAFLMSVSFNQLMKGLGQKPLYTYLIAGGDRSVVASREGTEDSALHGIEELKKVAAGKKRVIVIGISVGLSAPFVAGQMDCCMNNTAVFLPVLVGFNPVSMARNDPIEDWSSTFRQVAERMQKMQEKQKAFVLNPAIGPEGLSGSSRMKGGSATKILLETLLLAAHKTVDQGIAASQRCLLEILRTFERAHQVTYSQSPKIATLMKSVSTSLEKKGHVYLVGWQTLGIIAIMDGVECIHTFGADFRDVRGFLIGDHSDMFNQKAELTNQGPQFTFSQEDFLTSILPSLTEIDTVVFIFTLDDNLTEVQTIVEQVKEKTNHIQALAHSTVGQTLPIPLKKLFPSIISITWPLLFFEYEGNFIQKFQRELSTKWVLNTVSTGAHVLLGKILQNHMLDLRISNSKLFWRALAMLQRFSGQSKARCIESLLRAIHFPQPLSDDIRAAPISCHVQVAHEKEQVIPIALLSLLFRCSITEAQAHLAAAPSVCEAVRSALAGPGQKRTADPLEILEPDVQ

| Structure (SMILES) | Potency |
| --- | --- |
| CCCCS(=N)(=O)CC[C@H](N)C(=O)O (stereo partly drawn) | inactive |
| CSC(=N)N | inactive |
| C[C@H]1CC2C3CCC4=CC(=O)C=C[C@]4(C)[C@@]3(Cl)[C@@H](O)C[C@]2(C)[C@@]1(O)C(=O)CO (stereo partly drawn) | inactive |
| CN1Cc2sccc2C(c2ccc(O)c(O)c2)C1 (stereo not drawn) | inactive |
| OCC1NCC(O)C(O)C1O (stereo not drawn) | inactive |
| O=C(O)Cc1c[nH]c2ccc(O)cc12 | inactive |
| CCOC(=O)C12CC1/C(=N/O)c1ccccc1O2 (stereo not drawn) | inactive |
| Nc1ccc(N2C(=O)c3ccccc3C2=O)c(Cl)c1 | inactive |
| C=CC[C@H](N)C(=O)O | inactive |
| COc1ccc2c(c1)c(CC(=O)O)c(C)n2C(=O)c1ccccc1 | inactive |
| CC(N)=O | inactive |
| N#C/C(=C\c1ccc(O)c(O)c1)C(=O)NCCc1ccccc1 | inactive |
| NCC(O)C1CCCCCCC1 (stereo not drawn) | inactive |
| C[N+](C)(C)CC=O | inactive |
| CC(=O)NNC(=O)N1Cc2ccccc2Oc2ccc(Cl)cc21 | inactive |
| CCCn1c(=O)c2c(ncn2C)n(CCC)c1=O | inactive |
| COc1ccc(CCn2nnnc2C2(c3ccc(C)cc3)CC2)cc1 | inactive |
| CNCCNS(=O)(=O)c1cccc2cnccc12 | inactive |
| CN(C)S(=O)(=O)c1ccc2c(c1)/C(=C/c1cc3c([nH]1)CCCC3)C(=O)N2 | inactive |

| Structure (SMILES) | Potency |
| --- | --- |
| O=c1onc2n1-c1cc(Br)ccc1OC2 | inactive |
| Fc1ccc(CN(C2=NCCN2)c2c(Cl)cccc2Cl)cc1 | inactive |
| NCCC1CCCC(CCN)N1 (stereo not drawn) | inactive |
| O=C(O)C1=CCCNC1 | inactive |
| Cn1c(=O)c2[nH]c(-c3ccc(S(=O)(=O)O)cc3)nc2n(C)c1=O | inactive |
| N[C@H]1CONC1=O | inactive |
| CC1CNCCN1S(=O)(=O)c1cccc2cnccc12 (stereo not drawn) | inactive |
| CCCCOc1cc(CC2CNC(=O)N2)ccc1OC (stereo not drawn) | inactive |
| CC(C)(C)NCC(O)COc1cccc2[nH]c(=O)[nH]c12 (stereo not drawn) | inactive |
| O=C(O)c1ccccc1Nc1ccccc1 | inactive |
| N=S(=O)(O)Cc1noc2ccccc12 | inactive |
| CCN(CC)CCCCCCCCOC(=O)c1cc(OC)c(OC)c(OC)c1 | inactive |
| O=c1[nH]c2cc(Cl)ccc2c(O)c1-c1ccc(Oc2ccccc2)cc1 | inactive |
| Nc1nc2c(cnn2CCc2ccccc2)c2nc(-c3ccco3)nn12 | inactive |
| NS(=O)(=O)c1cccc2c1c([N+](=O)[O-])cc1nc(O)c(O)nc12 | inactive |
| Oc1cc(O)c2c(c1)O[C@H](c1ccc(O)c(O)c1)[C@@H](O)C2 | inactive |
| Cc1ccc([N+](=O)[O-])cc1S(=O)(=O)N(C)C | inactive |
| COc1cc(/C=C(\C#N)C(=O)c2ccc(O)c(O)c2)cc(I)c1O | inactive |
| CNc1ncnc2c1ncn2[C@H]1C[C@H](OP(=O)(O)O)[C@@H](COP(=O)(O)O)O1 | inactive |
